This passage reports growth results from PubChem BioAssay (NCI).

About 83,000 compounds went through this panel and 20% of them were active in at least one assay; those are over-represented in the sample as a whole.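 Percent growth is the endpoint: 0 to 100 indicates growth inhibition (40 means 60% inhibition), 0 means no net growth, and negative values indicate cell death.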 Activity calls are given as the source filed them. Rule for the calls: active = growth percent below 10; inactive = the rest.

In this experiment the test system is SW-620 colon. As to the kind of experiment: NCI-60 one-dose screen, 48 h (100 = growth as untreated, 0 = no growth, -100 = all killed). The settings on record: 10 µM unless noted.
Turning to `ClC(Cl)c1nc(-c2cccs2)n2nc(-c3ccccc3)cc2n1`, the growth is -1.61% (active).

In the case of `O=C(COc1ccc(C2SCC(=O)N2c2ccccc2)cc1)c1ccccc1` (centres undefined), the growth is 104% (inactive).

`c1ccc(-c2n(Cc3ccc4ccccc4c3)c3c4ccccc4c4ccccc4c3[n+]2Cc2ccc3ccccc3c2)cc1`: the growth was -75.4% (active).

`O=C1[C@@H]2Cc3c([nH]c4ccccc34)[C@H](c3c(Cl)cccc3Cl)N2C(=O)CN1C1CCN(Cc2c(F)cccc2F)CC1`: the growth was 72.1% (inactive).

On to `NCCN1CCN(c2nc(-c3ccccc3)nc3nc(-c4ccccc4)oc23)CC1`, for which the growth was -55% (active).

As to `C/C(=C(/C)C1CC1CCN(C(=O)c1ccccn1)S(=O)(=O)c1ccc(C)cc1)C1CCCCC1` (centres undefined), the growth was 103% (inactive).

As for `Cc1nn(-c2ccccc2)cc1/C=N/Nc1nc(Nc2ccccc2)nc(Nc2ccc(S(N)(=O)=O)cc2)n1`, the growth was -14.3% (active).

Consider `Brc1cccc(/C=N/Nc2nc(N/N=C/c3cccc(Br)c3)nc(N3CCOCC3)n2)c1`, for which the growth is 24.7% (inactive).

Consider `COc1cc(/C=C2\SC(=O)NC2=O)ccc1OCC(=O)Nc1ccc(C(=O)/C=C/c2cc3ccccc3nc2Cl)cc1`, for which the growth was 96.6% (inactive).

As to `O=c1oc2ccc(-c3ccc(F)cc3F)cc2c(=O)n1-c1ccc(F)c(F)c1`, the growth is 12.7% (inactive).

In the case of `CC[C@@](C)(NC(=O)C(C)(C)NC(=O)[C@@H](NC(=O)[C@@H]1CCCN1C(=O)C(C)(C)NC(=O)[C@H](CC(C)C)NC(=O)CNC(=O)C(C)(C)NC(=O)[C@@H](NC(=O)C(C)(C)NC(=O)[C@H](CCC(N)=O)NC(=O)[C@H](C)NC(=O)C(C)(C)NC(=O)[C@H](C)NC(=O)C(C)(C)NC(=O)[C@@H]1CCCN1C(=O)C(C)(C)NC(C)=O)C(C)C)C(C)C)C(=O)N[C@@H](CCC(N)=O)C(=O)N[C@@H](CCC(N)=O)C(=O)N[C@H](CO)Cc1ccccc1`, the growth is 54.9% [4.25 µM] (inactive).

In the case of `O=C(/C=C/c1cn(-c2ccccc2)nc1-c1ccc(Cl)cc1)c1cc2ccccc2oc1=O`, the growth is 74% (inactive).

Take `CCN1C(=O)N(CC)C2SC(N/N=C/c3ccc(OC)cc3)=NC21` (centres undefined): the growth is 20.2% (inactive).

On to `O=C(O)c1ccc(-n2cc(CNc3ccc(F)cc3)c(-c3ccc(C(F)(F)F)cc3)n2)cc1`, for which the growth was 98.6% (inactive).

`COc1cc(/C=C/C(=O)c2ccc(NC(=O)COc3cccc4cccnc34)cc2)cc(OC)c1OC`: the growth is 69.8% (inactive).

As to `COc1cc(CNC(=O)Cc2ccccc2[N+](=O)[O-])ccc1OCC(=O)NO`, the growth was 110% (inactive).

On to `Oc1ccc(CSc2nnc(-c3cnccn3)o2)c2cccnc12`, for which the growth was 12.9% (inactive).

In the case of `O=C(NCCCNc1cc(-c2cn(-c3ccccc3)nc2-c2cccc(O)c2)ccn1)Nc1ccc(F)cc1`, the growth was 13.5% (inactive).

With `COc1ccc(-c2nn(-c3ccccc3)cc2/C=C/C(=O)c2ccc(NC(=O)CCCCCCC(=O)NO)cc2)cc1`, the growth is 111% (inactive).

As for `O=C1[C@H]2Cc3c([nH]c4ccccc34)[C@@H](c3c(Cl)cccc3Cl)N2C(=O)CN1C1CCN(Cc2ccccc2)CC1`, the growth is 44.5% (inactive).

Consider `COc1cccc(/C=C/C(=O)c2ccc(NC(=O)COc3cccc4cccnc34)cc2)c1`, for which the growth is 94.3% (inactive).

As for `CCCC(=O)NC(c1cccnc1)c1cc(Cl)c2cccnc2c1O` (centres undefined), the growth was 26% (inactive).

For `C/C(=N/Nc1nc(N/N=C(/C)c2ccc([N+](=O)[O-])cc2)nc(N2CCOCC2)n1)c1ccc([N+](=O)[O-])cc1`, the growth is 95.5% (inactive).

As for `Oc1ccc(CSc2nnc(-c3cnccn3)n2-c2ccccc2)c2cccnc12`, the growth was 23.8% (inactive).

On to `CCOC(=O)C1=C(C)Nc2nc3ccccc3n2C1c1ccccc1` (centres undefined), for which the growth is 87.8% (inactive).

Consider `Oc1ccc(CSc2nnc(-c3ccc(Br)cc3)o2)c2cccnc12`, for which the growth is 17.7% (inactive).

In the case of `CNC(=O)c1cc(N2CCc3cc(NC(=O)Nc4ccc(Cl)c(Cl)c4)ccc32)ccn1`, the growth was 114% (inactive).

Turning to `COc1cc2cc(Oc3ccc(NC(=O)Nc4cc(C(F)(F)F)cc(C(F)(F)F)c4)cc3)c(C)nc2cc1OCCN(C)C`, the growth was 106% (inactive).

Regarding `Cc1cc(O)c(=O)cc2c1C[C@H]1CC(C)(C)/C=C/C[C@]3(C)Oc4cc(=O)c(O)cc(C)c4C[C@H]3C[C@H](O)[C@@]1(C)O2`, the growth was 15.1% (inactive).

For `COc1ccc(-c2nnc(SCc3ccc(O)c4ncccc34)n2-c2ccccc2)cc1`, the growth was 12.7% (inactive).

Take `O=C(CCCCCCN1CC(=O)N2[C@@H](c3ccc(Cl)c(F)c3)c3[nH]c4ccccc4c3C[C@H]2C1=O)NO`: the growth is 74.7% (inactive).

Consider `Oc1ccc(CSc2nnc(-c3ccccc3)n2-c2ccccc2)c2cccnc12`, for which the growth was 11.6% (inactive).

For the molecule `Cc1ccc(NC(=O)c2ccc(CN3CCN(C)CC3)c(C(F)(F)F)c2)cc1Oc1ccc(-c2[nH]nc3ncnc(N)c23)cc1`, the growth is 24.3% (inactive).

Turning to `CC(c1ccccc1)N1C(=O)/C(=C/c2csc(C#N)n2)SC1=S` (centres undefined), the growth was 74.1% (inactive).

For the molecule `O=C(COc1ccc(C2SCC(=O)N2c2ccc(F)cc2)cc1)c1ccccc1` (centres undefined), the growth was 116% (inactive).

Take `COc1ccc(-c2nnc(SCc3ccc(O)c4ncccc34)o2)cc1`: the growth is 17.7% (inactive).

`O=c1[nH]c(CNc2ccc(NCc3c(-c4ccccc4)no[n+]3[O-])cc2)nc2c1cnn2-c1ccccc1`: the growth was 92.8% (inactive).

For the molecule `COc1ccc(N)cc1C(=O)Nc1cccc(-c2cc(=O)c3c(OC)c(OC)c(OC)cc3o2)c1`, the growth was 91.4% (inactive).

For `CCCC(=O)NC(c1cccnc1)c1cc(C(C)=O)c2cccnc2c1O` (centres undefined), the growth is 38% (inactive).
